# HPGD inh: inhibitors of human 15-hydroxyprostaglandin dehydrogenase (HPGD) | Potency, µM, for the others: at the highest dose activity change, negative = inhibition, actives largely listed as inhibitors | AID 894 | purified HPGD, NADH fluorescence kinetic, PGE2 substrate | 4.3% of 150,000 active | P15428; note: potency is the fitted concentration of half-maximal effect
# Target sequence (P15428 whole entry, looked up): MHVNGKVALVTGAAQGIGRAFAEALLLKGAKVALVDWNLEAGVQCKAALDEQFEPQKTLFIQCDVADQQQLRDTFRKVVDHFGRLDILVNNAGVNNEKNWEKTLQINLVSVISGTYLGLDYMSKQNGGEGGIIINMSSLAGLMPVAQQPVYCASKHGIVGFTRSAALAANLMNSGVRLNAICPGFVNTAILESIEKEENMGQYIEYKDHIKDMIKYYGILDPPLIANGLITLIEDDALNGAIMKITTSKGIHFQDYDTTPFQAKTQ
#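 NADH formation kinetics: reaction with 30 uM PGE2 and 1 mM NAD+ (final), 20 nM enzyme, Tris-HCl pH 8 with Tween 20, after 15 min compound preincubation at room temperature. Fluorescence change, last versus first of five reads.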
# IMPase Li inh: IMPase inhibition in cells with lithium potentiation; CHO-M1 cells, IP1 TR-FRET (IP-One), carbachol + lithium; Potency, µM (highest dose often 59.4 µM), inactives show at the highest dose activity, negative = IMPase inhibition, usual class: inhibitors; 0.35% of 210,000 active; AID 1457; active = well fitted inhibition curve with a large enough effect; inconclusive = small, poorly fitted or top-dose-only effect; inactive = no such curve, though single readings can be large or run the other way;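 note: IP1 builds up when IMPase is blocked and the TR-FRET signal falls; potency is the fitted concentration of half-maximal effect; plate controls were basal vehicle for no effect and high inhibitor control for full effect; nearly all actives have a fitted effect of over 50% in size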
#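 Lithium-sensitised IP1 accumulation assay; M1-expressing CHO cells treated 30 min at 37C with compound. Competitive antibody detection by time-resolved FRET followed a 10 min room-temperature lysis step.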
# ALDH1A1 inh: ALDH1A1 (human) enzyme inhibition; P00352; Purified ALDH1A1, NADH fluorescence, propionaldehyde substrate; Potency, µM (highest dose often 75.3 µM), for inactives: at the highest dose activity, negative = inhibition, usual class: inhibitors; 7.3% of 220,000 active; AID 1030;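 note: potency is the fitted concentration of half-maximal effect; plate controls were no enzyme wells and a reference inhibitor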
# IMPase inh: cell-permeable inhibitors of inositol monophosphatase (IMPase) | P97697 | CHO-M1 cells, IP1 accumulation, HTRF TR-FRET ratio | inhibition (IP1 accumulation), % at 46.1 µM | 120,000 tested, under 10 active | AID 901; active = well fitted curve in the direction sought with a large enough effect in the signal ratio, not every such curve was filed as active; inconclusive = small, poorly fitted or top-dose-only effect, or a change in a side signal; inactive = no such curve, though single readings can be large or run the other way; the % refers to the signal ratio;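 note: cells stimulated with carbachol in lithium chloride buffer; plate controls were DMSO basal wells for no effect and reference inhibitor wells for full effect; higher means more IMPase inhibition seen as more IP1 and lower FRET ratio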
# Target sequence (P97697 whole entry, looked up): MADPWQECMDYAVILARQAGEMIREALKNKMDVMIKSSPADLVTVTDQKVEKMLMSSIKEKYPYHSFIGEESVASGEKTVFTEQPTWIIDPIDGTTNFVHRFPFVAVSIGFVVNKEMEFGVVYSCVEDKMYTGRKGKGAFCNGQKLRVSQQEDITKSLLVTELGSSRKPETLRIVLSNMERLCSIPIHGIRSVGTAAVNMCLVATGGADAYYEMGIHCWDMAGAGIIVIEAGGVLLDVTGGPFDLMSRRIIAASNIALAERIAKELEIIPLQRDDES
#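 Elevated IP1 in lysates lowers TR-FRET signal (665/620 ratio and 620 channel reported). Cells were CHO-M1, given carbachol (50 uM as added) plus 50mM LiCl, pH 7.4, 30 min, 37C; compounds titrated up to 46 uM; AC50 by Hill equation.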
# PNC assembly inh: inhibitors of perinucleolar compartment assembly | PC3M PTB-GFP, PNC prevalence imaging, 16 h; hits give low values | activity change (PNC), negative = inhibition, % at 10 µM | 3.1% of 140,000 active | AID 2417;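 active = readout at or below -70, meaning at least 70% loss of cells showing the perinucleolar compartment, a nuclear body marking cancer cells; inconclusive = readout between -30 and a set limit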;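 note: plate controls were DMSO wells for no effect and camptothecin positive control wells for full effect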
#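 PC3M cells stably expressing PTB-GFP, 750–1000 cells/well, treated 16 h at 37 °C with compound (23 nl of library stock), in duplicate. After paraformaldehyde fixation and Hoechst stain, imaged at 20x; PNC prevalence scored by image analysis.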
# Numbers without * were called inactive; ? = inconclusive; . = not tested or not shown; [ ] = dose if it differs, or a comment. This is a sample that favours compounds with a hit; in the whole collection about 11% have one here. Unless noted, calls come from the whole dose curve; as a rule, active = well fitted inhibition curve with a large enough effect (not every such curve was filed as active); inconclusive = small, poorly fitted or top-dose-only effect, or another doubt; inactive = no such curve, though single readings can be large or run the other way. Unless noted, % is set by controls: 0 for no effect and ±100 for the full control effect.
SMILES,HPGD inh,IMPase Li inh,ALDH1A1 inh,IMPase inh,PNC assembly inh
O=C(NC(=S)Nc1nc(-c2ccccc2)cs1)c1cccnc1,.,-8%,8.9µM*,.,.
Cc1ccnc(NS(=O)(=O)c2cnc(Cl)c(Br)c2)c1,-18%,3%,?,0,?
Cc1ccc(S(=O)(=O)Nc2ccc3c(c2)CCC3)cc1C,-6%,10%,-6%,0,8
CSc1nc2nc3c(cc2c(=O)n1-c1ccccc1)COC(C)(C)C3,.,6%,14µM*,.,.
COc1ccc(CCNc2ccc(C(=O)O)cc2[N+](=O)[O-])cc1OC,.,-1%,-1%,.,.
O=C(NCc1n[nH]c(=S)n1Cc1ccccc1)c1ccc(Cl)cc1Cl,.,11%,22µM*,.,.
Cc1ccc(-n2nnnc2SCC(=O)Nc2ccccc2N2CCCCC2)cc1C,-13%,-1%[38.3 µM],-5%,4,21
CCCC[C@H]1C[C@@H]1[C@@H]1N(P(=O)(c2ccccc2)c2ccccc2)C[C@@](O)(c2ccccc2)CC12CC2,-21%,15%,-5%,.,.
CC(C)(C)c1cc(NC(=O)COC(=O)c2ccc3c(=O)n4c(nc3c2)CCC4)n(-c2ccccc2)n1,-23%,37%[38.3 µM],4µM*,13,-20
Cc1ccc(C(C)C)cc1S(=O)(=O)NCc1cccnc1,-5%,12%,20µM*,9,-8
O=C(Cl)c1cccc([N+](=O)[O-])c1,-6%,10%,11µM*,.,.
Cc1ccc(C(C(=O)NC2CCCCC2)N(Cc2ccco2)C(=O)C2COc3ccccc3O2)o1 (configuration not stated),-12%,42%[38.3 µM],12%,9,12
O=C(NC1CC1)c1cc2c(F)cccc2s1,.,4%,-3%,.,.
Cn1sc(NC(=O)c2ccccc2Cl)nc1=O,14µM*,-6%[38.3 µM],11µM*,3,?
Cc1cccc(NS(=O)(=O)c2cc(NC(=O)CC(=O)c3ccc([N+](=O)[O-])cc3)ccc2C)c1,.,19%,-8%,.,.
Cc1nc(C)c(C(=O)Nc2ncc([N+](=O)[O-])s2)o1,.,9%,22µM*,.,.
COc1ccccc1-c1nccc(N2CCN(C)CC2)n1,.,15%,?,.,.
COc1ccc(S(=O)(=O)N2CCC(C(=O)NCc3cccc(OC)c3)CC2)cc1,-11%,13%[38.3 µM],-15%,1,7
O=C1NCCCC2c3c(cc(Br)c(O)c3Br)OC12N1CCCCC1 (configuration not stated),13µM*,23%[38.3 µM],7.9µM*,9,6
CCC/C(O)=N\S(=O)(=O)c1ccc(N=NN(C)C)cc1,-2%,-3%,-4%,17,-4
COc1cccc(-c2cc(C(=O)N3CCN(Cc4ccccc4)CC3)no2)c1,.,.,9%,-2,-18
COCC(C)NC(=O)NC1(C(F)(F)F)Oc2ccc(Cl)cc2O1 (configuration not stated),.,.,22µM*,3,?
O=C(COc1ccccc1)NCc1cccs1,-26%,-2%[38.3 µM],0%,1,?
O=C(O)c1ccc(CSc2nc3ccccc3o2)cc1,28µM*,-8%[38.3 µM],10%,6,-2
CCCCn1c(=O)c2[nH]c(C34CC5CC(CC3C5)C4)nc2n(CCCO)c1=O,-6%,6%,-15%,.,.
SMILES,HPGD inh,IMPase Li inh,ALDH1A1 inh,IMPase inh,PNC assembly inh
COc1ccc2c(CC(=O)Nc3ccc(OC)nc3)coc2c1,.,7%,-4%,.,.
CCN(CC)S(=O)(=O)c1ccc(NC(=O)c2cc(C(=O)OC)cc([N+](=O)[O-])c2)cc1,.,.,?,3,55
O=C1c2ccccc2C(=O)N1c1cccc(-c2nc3ccccc3o2)c1,-7%,1%[38.3 µM],5%,?,-89*
Cc1cc(SCC(=O)c2ccc(Br)cc2)cc(C)[o+]1,-13%,-4%,3.2µM*,.,.
COc1ccc(CCNC(=O)Cn2c(=O)n(-c3ccc(C)c(F)c3)c(=O)c3sccc32)cc1OC,.,-8%,6.3µM*,.,.
Cc1ccc(/C=N/NC(=O)c2ccc(Br)o2)s1,-13%,-1%,7%,.,-98*
COc1ccc(Nc2nnc(SCC(=O)Nc3ccc4[nH]c(=O)[nH]c4c3)s2)cc1,.,-6%,16µM*,.,.
COc1cccc(NC(=O)CSc2nnc(C)s2)c1,-12%,19%[38.3 µM],9%,-3,34
C=CCn1c(SCc2csc(-c3ccc(Cl)cc3)n2)nnc1-c1ccccc1OC,.,.,5%,1,-15
O=C(O)c1cc(-c2ccccc2Cl)n[nH]1,-20%,16%[38.3 µM],7%,0,8
CCC(C(=O)OCC(=O)Nc1cc(C)ccc1OC)c1ccccc1 (configuration not stated),.,33%,-5%,.,.
CCN(CC)c1ccc2c(Cl)c(Br)c(=O)oc2c1,-18%,?,3.2µM*,?,-25
CCOc1ccc(NC(=O)c2ccc(NCC(=O)N3CCCCCC3)cc2)cc1,.,-3%,6.3µM*,.,.
O=C(CSCc1ccco1)NC1CCCC1,28µM*,3%,?,.,?
CN1CCN(C(=O)c2ccc(C(C)(C)C)cc2)CC1,11µM*,0%[38.3 µM],-8%,4,31
COc1cc(N(C)C)c([N+](=O)[O-])cc1C(=O)N1CCN(Cc2ccccc2)CC1,.,1%,10µM*,.,.
CCC1C/C(=C\c2cccnc2)C(=O)/C(=C/c2cccnc2)C1 (configuration not stated),-25%,9%,?,.,-125*
COc1cccc(-n2c(CN3CCN(Cc4ccccc4)CC3)nc3ccc([N+](=O)[O-])cc3c2=O)c1,-2%,6%,24µM*,.,?
CN(C)/N=C/c1c(O)ccc2ccccc12,32µM*,23%[38.3 µM],-2%,-5,-3
O=c1c2nnn(-c3ccccc3)c2ncn1C/C=C/c1ccccc1,.,6%,?,.,.
COc1cc(/C=C/C(=O)O)cc(S(=O)(=O)NCCCC(=O)O)c1OC,.,-1%,?,.,.
O=C(NC(=S)Nc1nc(-c2cccc3ccccc23)cs1)c1cc2ccccc2o1,-13%,-20%,20µM*,-1,-2
CN(C)c1ccc(CC(=O)c2nc3ccccc3s2)cc1,-8%,14%,7.1µM*,.,-27
CC1(CC(=O)O)SC(=O)NC1=O (configuration not stated),-6%,-8%[38.3 µM],17%,-2,26

# Assay outcomes (PubChem)
